The values below come from PubChem BioAssay (EPA / NIEHS).

Test [1] can be described thus: ATG_NFI_CIS: Attagene CIS-FACTORIAL HepG2 Assay for human Nuclear Factor I (NFI) (AID 2282989). As to conditions: HepG2 cis-regulatory reporter, NFI response element transcription; actives raise or lower the signal. An outline of the steps: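 After transient transfection of HepG2 with cis-promoter reporter constructs and 24 h dosing, RNA is reverse-transcribed, amplified, 6-FAM end-labelled and HpaI-digested before capillary analysis. Bidirectional curve fitting against DMSO.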

For test [2], the target named is Myc proto-oncogene protein (Homo sapiens) (UniProt P01106). The test is described as follows: ATG_Myc_CIS: Attagene CIS-FACTORIAL HepG2 Assay for human Myelocytomatosis (Myc) Proto-Oncogene Transcription Factor (AID 2282990). As to conditions: HepG2, Attagene cis-reporter transcription factor activity; actives raise or lower the signal. An outline of the steps: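 Read-out: fluorescent reporter mRNA fragments resolved by capillary electrophoresis after RT-PCR. Human HepG2 liver cells carried transfected cis-element reporter units and were dosed for 24 h. Gain or loss of signal fitted relative to DMSO baseline.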

The nature of test [3]: ATG_NRF2_ARE_CIS: Attagene CIS-FACTORIAL HepG2 Assay for human Nuclear Factor Erythroid 2 Related Factor 2 (NFR2) response to Antioxidant Response Elements (ARE) (AID 2282992). As to conditions: HepG2 Attagene ARE/NRF2 reporter, transcription factor activity; actives raise or lower the signal. An outline of the steps: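 Fluorescence intensity of reporter-specific cDNA fragments, separated by capillary electrophoresis, reflects mRNA induction in transfected HepG2 cells at 24 h. Activity is fitted bidirectionally, DMSO serving as baseline.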

Test [4] addresses Cellular tumor antigen p53 (Homo sapiens) (UniProt P04637). The test is described as follows: ATG_p53_CIS: Attagene CIS-FACTORIAL HepG2 Assay for human p53 Transcription Factor (AID 2282994). As to conditions: HepG2 p53 cis-element reporter, Attagene mRNA; actives raise or lower the signal. An outline of the steps:
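Transiently transfected HepG2 (multiple cis reporter transcription units); exposure 24 h; reporter RNA via RT-PCR, 6-FAM extension, 2 h HpaI digest at 37 C, CE detection; DMSO baseline.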

Test [5] concerns the target human Peroxisome Proliferator-activated Receptor alpha (PPARa), PPARA (gene 5465) (UniProt Q07869). The experiment in a line: ATG_PPARa_TRANS: Attagene TRANS-FACTORIAL HepG2 Assay for human Peroxisome Proliferator-activated Receptor alpha (PPARa) (AID 2283001; active = hit-call score of the fitted dose curve at least 0.9, where 1 is the maximum;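 as to AC50: potency for gain of reporter signal over DMSO so agonist or activator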). An outline of the steps:
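Transient HepG2 transfection, GAL4-UAS reporters, NR-Gal4 chimeras; 24 h compound exposure. Readout: reporter transcripts by RT-PCR, 6-FAM primer extension, HpaI digest, capillary electrophoresis. Positive direction vs DMSO baseline.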

Test [6] deals with human Peroxisome Proliferator-activated Receptor delta (PPARd), PPARD (gene 5467) (UniProt Q03181). The test is described as follows: ATG_PPARd_TRANS: Attagene TRANS-FACTORIAL HepG2 Assay for human Peroxisome Proliferator-activated Receptor delta (PPARd) (AID 2283002; active = hit-call score of the fitted dose curve at least 0.9, where 1 is the maximum). An outline of the steps:
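Read-out: reporter mRNA induction, quantified by fluorescent RT-PCR products resolved by capillary electrophoresis. Human HepG2 liver cells carried transiently transfected Gal4-UAS reporter constructs with chimeric NR-Gal4 fusions. Cells were dosed for 24 h; DMSO served as baseline.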

For test [7], the target named is Peroxisome proliferator-activated receptor gamma (Homo sapiens) (UniProt P37231). The experiment in a line: ATG_PPARg_TRANS: Attagene TRANS-FACTORIAL HepG2 Assay for human Peroxisome Proliferator-activated Receptor-gamma (PPARg) (AID 2283007; active = hit-call score of the fitted dose curve at least 0.9, where 1 is the maximum). An outline of the steps:
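HepG2 cells transiently transfected with multiplexed GAL4-UAS reporter units and exogenous chimeric NR-Gal4 proteins; reporter mRNA quantified after 24 h compound exposure by RT-PCR, fluorescent labelling, HpaI digestion and capillary electrophoresis; gain-of-signal fitted versus DMSO baseline.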

Test [8] deals with Nuclear receptor subfamily 1 group I member 2 (Homo sapiens) (UniProt O75469). The test is described as follows: ATG_PXR_TRANS: Attagene TRANS-FACTORIAL HepG2 Assay for human Pregnane X Receptor (PXR) (AID 2283008; active = hit-call score of the fitted dose curve at least 0.9, where 1 is the maximum). The gist of the method: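 Transient HepG2 transfectants carrying multiplexed reporter transcription units; PXR activity read through a Gal4 chimera. 24 h exposure. RT-PCR/CE fluorescence; upward curve fit referenced to DMSO.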

For test [9], the target named is human RAR-related Orphan Receptor beta (RORb), RORB (gene 6096) (UniProt Q92753). The test is described as follows: ATG_RORb_TRANS: Attagene TRANS-FACTORIAL HepG2 Assay for human RAR-related Orphan Receptor beta (RORb) (AID 2283010; active = hit-call score of the fitted dose curve at least 0.9, where 1 is the maximum). The gist of the method: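 HepG2, transient MRTU transfection (GAL4-UAS reporters, exogenous NR-Gal4 chimeras); 24 h compound exposure; total RNA → RT-PCR → 6-FAM primer extension → HpaI digest → CE fluorescence. Positive direction vs DMSO baseline.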

Test [10] has as its target Retinoic acid receptor alpha (Homo sapiens) (UniProt P10276). The experiment in a line: ATG_RARa_TRANS: Attagene TRANS-FACTORIAL HepG2 Assay for human Retinoic Acid Receptor alpha (RARa) (AID 2283005; active = hit-call score of the fitted dose curve at least 0.9, where 1 is the maximum). An outline of the steps:
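HepG2 transiently transfected with multiplex GAL4-UAS reporter units including a human RARa–GAL4 chimera; 24 h compound exposure. Reporter mRNA quantified by RT-PCR, 6-FAM labeling and capillary electrophoresis; gain of signal versus DMSO.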

Test [11] in a line: ATG_Oct_MLP_CIS: Attagene CIS-FACTORIAL HepG2 Assay for human Octamer-Binding Transcription Factor (Oct) (AID 2282993). The following applies: HepG2 Attagene cis-factorial Oct reporter, mRNA; actives raise or lower the signal. The gist of the method:
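Cells of the HepG2 line express promoter-controlled reporter sequences whose mRNA levels, after 24 h treatment, are measured by RT-PCR and capillary electrophoresis. Increases and decreases are scored relative to DMSO.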

Test [12] has as its target human Retinoic Acid Receptor beta (RARb), RARB (gene 5915) (UniProt P10826). The experiment in a line: ATG_RARb_TRANS: Attagene TRANS-FACTORIAL HepG2 Assay for human Retinoic Acid Receptor beta (AID 2283004; active = hit-call score of the fitted dose curve at least 0.9, where 1 is the maximum). The gist of the method:
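Induction of reporter mRNA from a chimeric RARb-Gal4 construct was measured by RT-PCR, FAM labelling, HpaI digestion and capillary electrophoresis. Measurements followed 24 h compound treatment of transiently transfected human HepG2 liver cells, with DMSO as baseline.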

For test [13], the target named is human Retinoic Acid Receptor gamma (RARg), RARG (gene 5916) (UniProt P13631). The experiment in a line: ATG_RARg_TRANS: Attagene TRANS-FACTORIAL HepG2 Assay for human Retinoic Acid Receptor gamma (RARg) (AID 2283009; active = hit-call score of the fitted dose curve at least 0.9, where 1 is the maximum). An outline of the steps: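 Readout: reporter transcript levels via RT-PCR, 6-FAM primer-extension labelling, HpaI digestion and capillary electrophoresis. Cells: HepG2 carrying transfected RARg-GAL4 chimera plus UAS reporter set. Dosing 24 h; DMSO negative control.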

Records with an inconclusive call do not appear. Calls of active or inactive are those of the source. The calls were made as follows, unless noted: active = hit-call score of the fitted dose curve at least 0.9, where 1 is the maximum; inactive = score below 0.9.

Sequence of Myc proto-oncogene protein (Homo sapiens) (P01106 whole entry, looked up, the tested form may be a part): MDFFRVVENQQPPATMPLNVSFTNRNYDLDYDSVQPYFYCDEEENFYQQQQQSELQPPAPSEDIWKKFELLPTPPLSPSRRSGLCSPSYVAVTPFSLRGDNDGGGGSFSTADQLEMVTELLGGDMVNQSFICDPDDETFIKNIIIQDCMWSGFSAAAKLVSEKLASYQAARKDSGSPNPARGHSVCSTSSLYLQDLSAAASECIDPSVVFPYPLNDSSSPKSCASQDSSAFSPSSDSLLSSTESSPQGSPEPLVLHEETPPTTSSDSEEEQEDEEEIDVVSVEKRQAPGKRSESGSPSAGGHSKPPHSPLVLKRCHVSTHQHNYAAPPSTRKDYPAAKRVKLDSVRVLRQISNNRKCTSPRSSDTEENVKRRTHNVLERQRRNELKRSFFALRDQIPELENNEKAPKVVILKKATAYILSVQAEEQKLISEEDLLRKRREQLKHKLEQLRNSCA
Sequence of human RAR-related Orphan Receptor beta (RORb), RORB (gene 6096) (Q92753 whole entry, looked up, the tested form may be a part): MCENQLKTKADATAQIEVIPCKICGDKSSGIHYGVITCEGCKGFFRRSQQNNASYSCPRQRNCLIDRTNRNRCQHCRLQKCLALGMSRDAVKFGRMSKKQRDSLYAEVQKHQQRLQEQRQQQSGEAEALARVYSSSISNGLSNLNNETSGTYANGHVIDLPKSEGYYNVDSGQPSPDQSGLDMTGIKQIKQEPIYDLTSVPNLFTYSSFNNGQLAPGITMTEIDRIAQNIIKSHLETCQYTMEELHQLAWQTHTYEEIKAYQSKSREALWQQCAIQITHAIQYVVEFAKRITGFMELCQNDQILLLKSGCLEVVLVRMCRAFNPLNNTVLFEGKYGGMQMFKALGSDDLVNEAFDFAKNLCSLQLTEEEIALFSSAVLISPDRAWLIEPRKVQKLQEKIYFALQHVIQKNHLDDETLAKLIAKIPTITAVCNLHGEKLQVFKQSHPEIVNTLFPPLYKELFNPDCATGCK
Sequence of Cellular tumor antigen p53 (Homo sapiens) (P04637 whole entry, looked up): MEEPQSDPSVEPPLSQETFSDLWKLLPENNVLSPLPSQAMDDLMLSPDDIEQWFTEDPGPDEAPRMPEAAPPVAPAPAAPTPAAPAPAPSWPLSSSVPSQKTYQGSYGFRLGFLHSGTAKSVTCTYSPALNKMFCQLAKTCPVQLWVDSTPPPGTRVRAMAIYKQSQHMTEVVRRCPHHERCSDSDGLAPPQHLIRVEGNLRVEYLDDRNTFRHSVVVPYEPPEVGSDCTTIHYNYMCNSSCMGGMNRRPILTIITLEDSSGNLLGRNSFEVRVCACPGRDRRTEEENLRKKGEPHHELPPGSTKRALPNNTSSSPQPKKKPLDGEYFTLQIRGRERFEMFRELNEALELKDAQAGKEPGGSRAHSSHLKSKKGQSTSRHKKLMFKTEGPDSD
Sequence of Peroxisome proliferator-activated receptor gamma (Homo sapiens) (P37231 whole entry, looked up, the tested form may be a part): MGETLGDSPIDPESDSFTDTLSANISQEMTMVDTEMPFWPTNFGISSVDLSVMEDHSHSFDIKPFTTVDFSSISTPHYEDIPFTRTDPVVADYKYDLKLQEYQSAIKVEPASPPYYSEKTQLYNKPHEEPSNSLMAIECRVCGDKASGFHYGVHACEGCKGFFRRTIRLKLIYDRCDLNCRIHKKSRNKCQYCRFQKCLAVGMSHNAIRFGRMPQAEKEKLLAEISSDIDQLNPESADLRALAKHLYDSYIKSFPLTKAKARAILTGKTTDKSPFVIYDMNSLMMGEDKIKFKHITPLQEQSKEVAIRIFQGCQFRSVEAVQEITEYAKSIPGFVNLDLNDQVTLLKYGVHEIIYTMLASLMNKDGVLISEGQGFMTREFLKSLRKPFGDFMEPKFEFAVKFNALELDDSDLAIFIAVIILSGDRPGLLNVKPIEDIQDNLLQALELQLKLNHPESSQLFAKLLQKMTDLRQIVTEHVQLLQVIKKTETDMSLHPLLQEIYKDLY
Sequence of human Peroxisome Proliferator-activated Receptor delta (PPARd), PPARD (gene 5467) (Q03181 whole entry, looked up, the tested form may be a part): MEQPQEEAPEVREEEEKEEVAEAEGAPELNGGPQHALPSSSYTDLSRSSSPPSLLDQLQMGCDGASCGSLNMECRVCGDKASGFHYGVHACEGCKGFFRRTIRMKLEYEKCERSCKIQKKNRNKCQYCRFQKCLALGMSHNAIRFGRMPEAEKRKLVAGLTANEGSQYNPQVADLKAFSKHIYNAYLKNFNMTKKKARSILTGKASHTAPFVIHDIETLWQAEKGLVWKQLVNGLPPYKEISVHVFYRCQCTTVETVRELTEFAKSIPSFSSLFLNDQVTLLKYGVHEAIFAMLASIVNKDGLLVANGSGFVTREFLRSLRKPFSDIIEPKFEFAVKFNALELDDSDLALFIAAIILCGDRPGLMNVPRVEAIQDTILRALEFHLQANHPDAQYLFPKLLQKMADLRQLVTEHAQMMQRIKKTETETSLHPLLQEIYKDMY
Sequence of Nuclear receptor subfamily 1 group I member 2 (Homo sapiens) (O75469 whole entry, looked up, the tested form may be a part): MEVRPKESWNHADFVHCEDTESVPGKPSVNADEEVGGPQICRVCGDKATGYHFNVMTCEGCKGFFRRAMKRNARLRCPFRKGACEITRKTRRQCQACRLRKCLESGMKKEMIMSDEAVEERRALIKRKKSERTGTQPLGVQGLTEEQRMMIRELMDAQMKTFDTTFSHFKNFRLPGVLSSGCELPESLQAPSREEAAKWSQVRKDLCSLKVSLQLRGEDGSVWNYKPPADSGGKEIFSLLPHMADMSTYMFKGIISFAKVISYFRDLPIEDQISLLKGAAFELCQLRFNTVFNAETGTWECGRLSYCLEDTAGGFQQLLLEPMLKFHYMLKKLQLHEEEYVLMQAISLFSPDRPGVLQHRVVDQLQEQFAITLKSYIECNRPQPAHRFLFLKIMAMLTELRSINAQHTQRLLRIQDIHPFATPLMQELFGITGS
Sequence of human Retinoic Acid Receptor gamma (RARg), RARG (gene 5916) (P13631 whole entry, looked up, the tested form may be a part): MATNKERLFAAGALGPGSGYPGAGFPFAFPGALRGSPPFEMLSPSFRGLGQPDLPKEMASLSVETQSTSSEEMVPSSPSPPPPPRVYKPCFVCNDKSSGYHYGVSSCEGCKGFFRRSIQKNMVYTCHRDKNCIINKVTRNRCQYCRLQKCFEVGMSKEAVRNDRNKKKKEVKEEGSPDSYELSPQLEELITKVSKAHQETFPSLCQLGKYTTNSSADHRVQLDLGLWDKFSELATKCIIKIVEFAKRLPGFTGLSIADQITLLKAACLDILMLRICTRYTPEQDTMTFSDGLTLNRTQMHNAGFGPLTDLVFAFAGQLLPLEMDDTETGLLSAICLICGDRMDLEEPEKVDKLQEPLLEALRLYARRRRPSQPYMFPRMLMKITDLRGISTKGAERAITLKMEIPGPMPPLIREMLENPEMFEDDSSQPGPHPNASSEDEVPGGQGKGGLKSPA
Sequence of human Peroxisome Proliferator-activated Receptor alpha (PPARa), PPARA (gene 5465) (Q07869 whole entry, looked up, the tested form may be a part): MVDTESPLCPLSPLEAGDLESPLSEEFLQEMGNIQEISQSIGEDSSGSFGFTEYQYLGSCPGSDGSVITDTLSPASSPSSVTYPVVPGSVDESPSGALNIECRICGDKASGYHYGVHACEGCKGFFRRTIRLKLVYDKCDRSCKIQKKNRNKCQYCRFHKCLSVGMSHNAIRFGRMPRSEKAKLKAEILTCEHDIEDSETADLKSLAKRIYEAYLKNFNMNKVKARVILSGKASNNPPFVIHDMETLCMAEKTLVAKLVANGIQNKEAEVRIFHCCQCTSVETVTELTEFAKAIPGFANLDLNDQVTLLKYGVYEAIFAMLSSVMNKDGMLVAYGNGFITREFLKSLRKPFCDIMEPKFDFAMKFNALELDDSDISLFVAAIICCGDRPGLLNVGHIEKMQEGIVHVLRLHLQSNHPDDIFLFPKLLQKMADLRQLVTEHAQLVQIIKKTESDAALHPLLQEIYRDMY
Sequence of human Retinoic Acid Receptor beta (RARb), RARB (gene 5915) (P10826 whole entry, looked up, the tested form may be a part): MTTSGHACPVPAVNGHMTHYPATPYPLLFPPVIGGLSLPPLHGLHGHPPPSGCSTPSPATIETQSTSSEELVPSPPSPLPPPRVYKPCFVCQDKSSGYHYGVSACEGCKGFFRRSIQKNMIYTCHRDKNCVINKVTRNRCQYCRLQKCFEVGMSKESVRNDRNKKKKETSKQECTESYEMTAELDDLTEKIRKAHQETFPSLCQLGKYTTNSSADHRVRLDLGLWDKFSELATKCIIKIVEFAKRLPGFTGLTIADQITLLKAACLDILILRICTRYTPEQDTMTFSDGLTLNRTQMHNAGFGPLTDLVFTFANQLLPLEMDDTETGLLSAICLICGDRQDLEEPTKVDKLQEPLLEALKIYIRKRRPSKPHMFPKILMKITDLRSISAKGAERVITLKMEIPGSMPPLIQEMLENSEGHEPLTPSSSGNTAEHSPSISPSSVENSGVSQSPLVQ
Sequence of Retinoic acid receptor alpha (Homo sapiens) (P10276 whole entry, looked up, the tested form may be a part): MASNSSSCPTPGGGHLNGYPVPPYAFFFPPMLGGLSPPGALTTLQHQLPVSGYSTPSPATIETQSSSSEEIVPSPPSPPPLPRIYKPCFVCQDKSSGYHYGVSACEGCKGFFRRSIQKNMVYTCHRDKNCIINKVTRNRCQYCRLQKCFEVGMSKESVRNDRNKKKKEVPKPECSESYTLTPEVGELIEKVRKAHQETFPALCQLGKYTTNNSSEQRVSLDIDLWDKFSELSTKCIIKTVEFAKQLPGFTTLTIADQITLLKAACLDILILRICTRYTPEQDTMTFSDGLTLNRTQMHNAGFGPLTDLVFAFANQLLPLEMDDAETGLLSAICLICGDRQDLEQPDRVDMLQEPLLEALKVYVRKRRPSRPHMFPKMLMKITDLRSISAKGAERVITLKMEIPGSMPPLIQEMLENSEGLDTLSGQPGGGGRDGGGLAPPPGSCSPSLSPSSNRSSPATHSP

One may read the AC50 as the concentration at which the activity in the assay is half-maximal. Turning to `CCCCCCCC/C=C\CCCCCCCC(=O)O`, the result in test [1], in [2], in [4] and in [8] was inactive. Besides, the concentration at half-maximal activity (AC50) in test [3] is 100 µM (active); in [5] it was 21.8 µM (active); in test [6], 100 µM (active); in [7] it was 18.8 µM (active).

In the case of `CC(C)c1ccc2cc(C(C)C)ccc2c1`, the molecule was called inactive in test [1], in [2] and in test [9]. The concentration at half-maximal activity (AC50) in [8] is 7.42 µM (active).

For `O=Cc1ccc(CO)o1`, the molecule was called inactive in [1], in test [2], in test [3], in test [4] and in test [10].

For the molecule `CC(=O)OCC(C)OC(C)=O` (stereo not given), the call in [1], in [2], in test [11], in test [4], in test [6] and in [12] was inactive. In addition, the result in test [8] and in [9] was inactive.

As for `CC1(C)O[C@@H]2C[C@H]3[C@@H]4C[C@H](F)C5=CC(=O)C=C[C@]5(C)[C@@]4(F)[C@@H](O)C[C@]3(C)[C@]2(C(=O)CO)O1`, the molecule was called inactive in [1], in test [2], in test [3], in test [11], in [6] and in test [8].

Consider `CC(C)(C)C(=O)CCc1ccc(Cl)cc1`, for which the call in [1], in test [2], in test [3], in test [11], in test [6] and in test [7] was inactive. The outcome in [8] and in test [13] was inactive.

Regarding `OCCNCc1ccccc1`, the call in test [1], in test [2], in test [3], in test [4], in test [5] and in [6] was inactive. Also, the molecule was called inactive in test [9].

As for `CCCCCCC(O)CO` (stereo not given), the molecule was called inactive in test [1], in [2], in [3], in [11], in test [6] and in test [13].

Regarding `CCOC(=O)CC`, the outcome in test [1], in [2], in test [3], in test [11], in test [6] and in test [8] was inactive.

As to `CCC(=O)Oc1ccc(/C(CC)=C(\CC)c2ccc(OC(=O)CC)cc2)cc1`, the AC50 in test [1] is 25.2 µM (active); in test [4] it was 27.9 µM (active); in test [7], 18.5 µM (active); in test [8], 4.5 µM (active). Moreover, the result in [2], in test [3] and in test [6] was inactive.
